# Where “and” joins values, the source holds several entries; their conditions need not be identical. Identical values can stand only once. A number with no mark means an inactive call. Inconclusive results are not listed. Entries that show only a call come without a potency. Calls of active or inactive are those of the source. Unless noted, calls follow the shape of the dose curve; as a rule, active = well fitted curve in the direction sought with a large enough effect in the repeat runs; inconclusive = weak or mixed curves; inactive = no such curve, though single readings can be large; an effect the other way counts as inactive or inconclusive.
# Assays:
# [1] = qHTS assay to identify small molecule antagonists of the estrogen related receptor (ERR) signaling pathway from Tox21 library - cell viability counter screen (AID 1224834); also: nearly all actives have a fitted effect of over 30% in size; also: potency is read from the fitted curve at half-maximal effect
# In short: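 Cytotoxicity of test substances is gauged in the same ERR cells used for the antagonist screen, after 17.5 h of compound treatment at 37 C, by CellTiter-Fluor fluorescence measured after 30 min.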
# [2] = target: Luciferin 4-monooxygenase (Photinus pyralis) (UniProt P08659); assay: qHTS assay to identify small molecule inhibitors of firefly luciferase (AID 1224835); also: nearly all actives have a fitted effect of over 25% in size; also: potency is read from the fitted curve at half-maximal effect
# In short: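 Biochemical qHTS: compounds run as interplate titrations against purified firefly enzyme, with D-luciferin and ATP each at its KM concentration. Light output recorded by CCD imaging.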
# [3] = qHTS assay to identify small molecule agonists of the constitutive androstane receptor (CAR) signaling pathway - cell viability counter screen (AID 1224836); also: nearly all actives have a fitted effect of over 45% in size; also: potency is read from the fitted curve at half-maximal effect
# In short: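 Cell viability multiplexed with the CAR agonist screen: CellTiter-Fluor fluorescence after 23 hr at 37 C. HepG2-CYP2B6-hCAR cells got compounds at 15 concentrations with PK11195 at 0.75 uM final.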
# [4] = qHTS assay to identify small molecule antagonists of the constitutive androstane receptor (CAR) signaling pathway - cell viability counter screen (AID 1224837); also: nearly all actives have a fitted effect of over 45% in size; also: potency is read from the fitted curve at half-maximal effect
# In short: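 Multiplexed cytotoxicity read-out for the CAR antagonist screen: double-stable HepG2-CYP2B6-hCAR cells co-treated with 50 nM CITCO (final) and compound over 15 concentrations, incubated 23 hr, then assessed by CellTiter-Fluor fluorescence.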
# [5] = target: Nuclear receptor subfamily 1 group I member 3 (Homo sapiens) (UniProt Q14994); assay: qHTS assay to identify small molecule antagonists of the constitutive androstane receptor (CAR) signaling pathway (AID 1224838); also: nearly all actives have a fitted effect of over 40% in size; also: potency is read from the fitted curve at half-maximal effect
# In short: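 Compounds were titrated across 15 concentrations onto HepG2 cells double-stably expressing hCAR and a CYP2B6-2.2kb reporter, together with 50 nM CITCO (final). After 24 h at 37 C, luciferase activity was measured by luminescence.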
# [6] = target: Nuclear receptor subfamily 1 group I member 3 (Homo sapiens) (UniProt Q14994); assay: qHTS assay to identify small molecule agonists of the constitutive androstane receptor (CAR) signaling pathway (AID 1224839); also: nearly all actives have a fitted effect of over 15% in size; also: potency is read from the fitted curve at half-maximal effect;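 as to activation: HepG2 cells stably carrying human CAR and a CYP2B6 luciferase reporter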
# In short: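 Luminescent ONE-Glo read-out after 24 hr, 37 C exposure of double-stable HepG2-CYP2B6-hCAR reporter cells to a 15-point compound series, in the presence of 0.75 uM PK11195 (final).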
# [7] = qHTS assay to identify small molecule antagonists of the estrogen related receptor signaling pathway with the pleiotropic PPARgamma coactivator (PGC) from Tox21 10K library - cell viability counter screen (AID 1224840; active = well fitted cell-killing curve with a large enough effect in the repeat runs, not every such curve was filed as active; also: nearly all actives have a fitted effect of over 40% in size; also: potency is read from the fitted curve at half-maximal effect)
# In short: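 Step one, plate 2,000 PGC/ERR cells per well; step two, incubate 6 h at 37 C/5% CO2; step three, pin-transfer compounds; step four, incubate 17.5 h; step five, add CellTiter-Fluor and read fluorescence after 30 min.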
# [8] = qHTS assay to identify small molecule agonists of the estrogen related receptor signaling pathway with the pleiotropic PPARgamma coactivator (PGC) from Tox21 10K library (AID 1224842); also: nearly all actives have a fitted effect of over 15% in size
# In short: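 PGC/ERR reporter cell line, 2,000 cells per well, incubated 6 h at 37 C before 23 nL compound in DMSO was added. After 18 h at 37 C, One-Glo luminescence read following 30 min at room temperature.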
# [9] = qHTS assay to identify small molecule agonists of the hypoxia (HIF-1) signaling pathway - cell viability counter screen (AID 1224844; calls by dose curve; also: nearly all actives have a fitted effect of over 50% in size; also: potency is read from the fitted curve at half-maximal effect)
# In short: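 Tox21 10K compounds were added to HRE-bla ME-180 cells (0.5% dialyzed FBS) and incubated 17 hrs at 37C; ATP-based CellTiter-Glo luminescence then reported cell viability in the same wells.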
# [10] = qHTS assay to identify small molecule agonists of H2AX (AID 1224845; active = well fitted activation curve with a large enough effect in the signal ratio in the repeat runs, not every such curve was filed as active; the % refers to the signal ratio)
# In short: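 Wild-type CHO-K1 cells, plated overnight, exposed 3hr at 37C to 15 concentrations (0.76% DMSO final). Lysed, then HTRF anti-pH2AX (S139) cryptate and anti-H2AX-d2 antibodies, 24 hr room temperature; 665/620 nm emission read.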
# [11] = qHTS assay to identify small molecule agonists of H2AX - cell viability counter screen (AID 1224847; calls by dose curve; also: nearly all actives have a fitted effect of over 30% in size; also: potency is read from the fitted curve at half-maximal effect)
# In short: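 Counter-screen for viability: CellTiter-Glo ATP luminescence read after 3 h compound treatment (15-point titration, 0.76% DMSO final) of CHO-K1 cells at 37C, with 30 min room-temperature reagent incubation.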
# [12] = qHTS assay to identify small molecule agonists of the estrogen related receptor (ERR) signaling pathway from Tox21 library (AID 1224849; calls by dose curve; also: nearly all actives have a fitted effect of over 15% in size); conditions: ERR reporter cell line, ONE-Glo luciferase, 18 h; at 92.4 µM (top of the series) unless noted
# In short: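 Agonist signal is luciferase luminescence from an ERR reporter cell line treated 18 h at 37 C with DMSO-dissolved compounds, read 30 min after ONE-Glo addition at room temperature.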
# [13] = qHTS RealTime-Glo MT Cell Viability Assay in HepG2 cells - 24 hour (AID 1224867); also: nearly all actives have a fitted effect of over 50% in size; also: potency is read from the fitted curve at half-maximal effect
# In short: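 HepG2 cells (600/well) were dispensed with RealTime-Glo reagents, incubated 5 h at 37 °C, then treated with compounds in DMSO for up to 40 h. Nonlytic NanoLuc luminescence reflecting viable cells was read at each stated time point.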
# [14] = qHTS RealTime-Glo MT Cell Viability Assay in HEK293 cells - 32 hour (AID 1224868); also: nearly all actives have a fitted effect of over 50% in size; also: potency is read from the fitted curve at half-maximal effect
# In short: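 HEK293 cells seeded with NanoLuc/prosubstrate reagent, rested 5 h at 37 C, then dosed and kept at 37 C up to 40 h. Nonlytic real-time luminescence from viable cells read at 0, 8, 16, 24, 32 and 40 h.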
# [15] = A CellTox Green Cytotoxicity Assay to monitor cytotoxicity in HEK293 cells - 0 hour (AID 1224869); also: nearly all actives have a fitted effect of over 50% in size
# In short: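 Cytotoxicity was tracked continuously in HEK293 cells by a DNA-binding dye excluded from viable cells. Compounds were transferred in DMSO 5 h after seeding; fluorescence was recorded at intervals up to 40 h.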
# [16] = qHTS assay to identify small molecule antagonists of the estrogen related receptor signaling pathway with the pleiotropic PPARgamma coactivator (PGC) from Tox21 10K library (AID 1224841; call rule not given here; also: potency is read from the fitted curve at half-maximal effect)
# In short: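 Antagonism in this quantitative HTS is taken from loss of luciferase signal in PGC/ERR cells. Cells (2,000/well) are treated with compounds in DMSO after a 6 h settling period and read by One-Glo luminescence after 18 h.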
# [17] = target: Thyrotropin receptor (Homo sapiens) (UniProt P16473); assay: qHTS assay to identify small molecule agonists of the thyroid stimulating hormone receptor (TSHR) signaling pathway (AID 1224843; calls by dose curve; also: nearly all actives have a fitted effect of over 45% in size; also: potency is read from the fitted curve at half-maximal effect)
# In short: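 Steps: seed 800 TSHR-HEK293 cells per well; add test compound and hold 30 min at ambient temperature; dispense cAMP-d2 then anti-cAMP cryptate; incubate 1 h at ambient; measure fluorescence intensity.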
# [18] = qHTS assay to identify small molecule agonists of the hypoxia (HIF-1) signaling pathway (AID 1224846; active = well fitted activation curve with a large enough effect in the signal ratio in the repeat runs, not every such curve was filed as active; the % refers to the signal ratio)
# In short: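 Steps: seed ME-180 HRE-bla cells (2,000/well, 0.5% dialyzed FBS); incubate 5 hrs at 37C; pin-transfer compounds or DMSO; incubate 17 hrs; add LiveBLAzer B/G substrate CCF4-AM; measure reporter activation by FRET.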
# [19] = qHTS assay to identify small molecule antagonists of the estrogen related receptor (ERR) signaling pathway from Tox21 library (AID 1224848); also: nearly all actives have a fitted effect of over 50% in size; also: potency is read from the fitted curve at half-maximal effect
# In short: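 Luminescent reporter read-out (ONE-Glo) from NTP's ERR cell line after 18 h treatment at 37 C with DMSO-dissolved Tox21 compounds; cells pre-plated 6 h beforehand at 2,000 per well.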
# [20] = qHTS RealTime-Glo MT Cell Viability Assay in HepG2 cells - 40 hour (AID 1224870); also: nearly all actives have a fitted effect of over 50% in size; also: potency is read from the fitted curve at half-maximal effect
# In short: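 HepG2 cells (600/well) mixed with RealTime-Glo MT reagent, settled 5 h at 37 C/5% CO2 before compound addition. Nonlytic NanoLuc luminescence from viable-cell prosubstrate reduction read repeatedly during 40 h treatment at 37 C.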
# Chain of Nuclear receptor subfamily 1 group I member 3 (Homo sapiens) (Q14994 whole entry, looked up): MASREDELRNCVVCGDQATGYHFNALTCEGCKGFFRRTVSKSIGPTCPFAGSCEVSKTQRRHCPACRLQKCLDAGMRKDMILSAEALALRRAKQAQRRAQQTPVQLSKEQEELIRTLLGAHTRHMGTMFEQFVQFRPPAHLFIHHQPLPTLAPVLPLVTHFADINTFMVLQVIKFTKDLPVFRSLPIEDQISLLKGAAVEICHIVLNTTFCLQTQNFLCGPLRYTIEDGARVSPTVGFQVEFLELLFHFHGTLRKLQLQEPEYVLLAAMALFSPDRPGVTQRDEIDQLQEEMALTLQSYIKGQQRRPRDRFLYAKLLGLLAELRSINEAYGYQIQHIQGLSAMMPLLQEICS
# Chain of Luciferin 4-monooxygenase (Photinus pyralis) (P08659 whole entry, looked up): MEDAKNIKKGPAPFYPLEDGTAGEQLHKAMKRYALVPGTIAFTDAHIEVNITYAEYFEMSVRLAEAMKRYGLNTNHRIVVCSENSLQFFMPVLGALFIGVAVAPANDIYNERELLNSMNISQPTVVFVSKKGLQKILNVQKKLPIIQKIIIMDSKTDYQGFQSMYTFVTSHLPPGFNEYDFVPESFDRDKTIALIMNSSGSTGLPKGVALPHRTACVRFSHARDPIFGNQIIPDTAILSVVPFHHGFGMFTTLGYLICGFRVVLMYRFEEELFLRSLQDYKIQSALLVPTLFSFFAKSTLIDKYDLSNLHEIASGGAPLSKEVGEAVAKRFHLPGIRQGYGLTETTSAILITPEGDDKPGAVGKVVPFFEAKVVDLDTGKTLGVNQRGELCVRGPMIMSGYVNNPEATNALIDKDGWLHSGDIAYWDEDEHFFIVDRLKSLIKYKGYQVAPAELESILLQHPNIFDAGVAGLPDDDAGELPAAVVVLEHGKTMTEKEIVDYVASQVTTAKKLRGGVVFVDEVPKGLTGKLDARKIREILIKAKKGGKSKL
# Chain of Thyrotropin receptor (Homo sapiens) (P16473 whole entry, looked up): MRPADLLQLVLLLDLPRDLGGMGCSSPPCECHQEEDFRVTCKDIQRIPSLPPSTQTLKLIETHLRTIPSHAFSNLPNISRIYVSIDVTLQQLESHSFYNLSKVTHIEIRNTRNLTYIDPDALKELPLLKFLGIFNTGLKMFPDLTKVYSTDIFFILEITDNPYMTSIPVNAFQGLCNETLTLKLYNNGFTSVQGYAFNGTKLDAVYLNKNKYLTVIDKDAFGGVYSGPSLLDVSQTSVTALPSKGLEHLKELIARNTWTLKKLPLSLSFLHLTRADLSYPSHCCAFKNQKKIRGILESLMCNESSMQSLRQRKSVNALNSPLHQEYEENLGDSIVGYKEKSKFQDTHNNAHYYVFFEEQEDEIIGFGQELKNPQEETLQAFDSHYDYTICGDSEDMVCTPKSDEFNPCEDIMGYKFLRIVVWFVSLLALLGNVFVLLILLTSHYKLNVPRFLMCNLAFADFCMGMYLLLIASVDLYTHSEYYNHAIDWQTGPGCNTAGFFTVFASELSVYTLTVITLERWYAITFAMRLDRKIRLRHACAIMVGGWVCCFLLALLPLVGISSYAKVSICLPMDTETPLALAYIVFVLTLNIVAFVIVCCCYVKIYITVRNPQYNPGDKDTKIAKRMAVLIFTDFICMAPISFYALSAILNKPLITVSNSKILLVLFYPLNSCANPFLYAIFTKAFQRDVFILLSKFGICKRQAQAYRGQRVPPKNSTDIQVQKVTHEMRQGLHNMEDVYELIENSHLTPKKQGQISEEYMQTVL
SMILES,Potency [1],Potency [2],Potency [3],Potency [4],Potency [5],Potency [6],Potency [7],Potency [8],Potency [9],Potency [10],Potency [11],"activity change, positive = activation [12]",Potency [13],Potency [14],Potency [15],Potency [16],Potency [17],Potency [18],Potency [19],Potency [20]
COC(=O)/C=C(\C)OP(=O)(OC)OC,inactive,inactive,inactive,inactive,inactive,inactive,inactive,inactive,inactive,inactive,inactive,-31.3%,inactive,inactive,inactive,–,–,–,–,–
CCCCCON=O,inactive,inactive,inactive,inactive,inactive,inactive,inactive,inactive,inactive,inactive,inactive,-5.1%,inactive,inactive,inactive,30.7 µM (active),inactive,inactive,inactive,inactive
C[C@@H]1CC2=CC(=O)CC[C@@H]2[C@H]2CC[C@@]3(C)[C@@H](CC[C@]3(C)O)[C@@H]21,inactive,inactive,inactive,inactive,inactive,inactive,inactive,inactive,inactive,inactive,inactive,-28.8% [at 42.5 µM],–,–,inactive,–,inactive,–,23.7 µM (active),inactive
Cc1c([N+](=O)[O-])cc2c(c1[N+](=O)[O-])C(C)(C)CC2(C)C,inactive,inactive,inactive,inactive,inactive,12.2 µM (active),inactive,inactive,inactive,inactive,–,-30.3%,inactive,–,inactive,30.6 µM (active),48.6 µM (active),inactive,–,inactive
CN=C=O,inactive,inactive,inactive,inactive,inactive,inactive,inactive,inactive,inactive,inactive,inactive,0.484%,inactive,inactive,inactive,inactive,inactive,inactive,inactive,inactive
CCN1CCC2(CC1)COc1cc3c(cc12)N(C(=O)c1ccc(-c2ccc(-c4nnc(C)o4)cc2C)cc1)CC3,17.8 µM (active),inactive,44.8 µM (active),50.2 µM (active),44.8 µM (active),inactive,17.8 µM (active),inactive,20.2 µM (active),inactive,104 µM (active),-74.2%,–,11.3 µM (active),inactive,7.96 µM (active),–,–,10 µM (active),45.2 µM (active)
ClC1=C(Cl)[C@]2(Cl)[C@H]3[C@H]([C@@H]4C=C[C@H]3C4)[C@@]1(Cl)C2(Cl)Cl,inactive,inactive,inactive,inactive,inactive,13.7 µM (active),inactive,–,43.6 µM (active),–,89.8 µM (active),–,54.9 µM (active),48.9 µM (active) and 49 µM (active),inactive,–,19.3 µM (active) and 13.7 µM (active),–,–,inactive
CC(C)NCC(O)c1ccccc1Cl (stereo not drawn),inactive,inactive,inactive,inactive,inactive,inactive,inactive,inactive,inactive,inactive,inactive,0.518% [at 42.5 µM],inactive,inactive,inactive,inactive,–,inactive,inactive,inactive
CC(C)N(C(=O)CCl)c1ccccc1,21.7 µM (active),inactive,68.6 µM (active) and 61.1 µM (active),54.5 µM (active) and 48.6 µM (active),54.5 µM (active) and 38.6 µM (active),inactive,30.6 µM (active),inactive,–,–,–,-77.7% and -74.7%,–,–,inactive,9.69 µM (active) and 6.11 µM (active),inactive,–,15.4 µM (active) and 13.7 µM (active),–
CC(Cc1ccc(OCC(=O)O)cc1)NCC(O)c1csc(C(F)(F)F)n1 (stereo not drawn),inactive,inactive,inactive,inactive,inactive,inactive,inactive,inactive,inactive,inactive,inactive,13.9%,inactive,inactive,inactive,inactive,inactive,inactive,inactive,inactive
CC(C)C(Br)C(=O)NC(N)=O (stereo not drawn),inactive,inactive,inactive,inactive,inactive,inactive,inactive,–,inactive,inactive,inactive,–,–,inactive,inactive,–,inactive,inactive,–,inactive
Clc1ccc(C2(Cn3cncn3)OCCO2)c(Cl)c1,inactive,inactive,inactive,inactive,inactive,inactive,inactive,inactive,inactive,inactive,inactive,-6.38%,inactive,inactive,inactive,inactive,inactive,inactive,inactive,inactive
C=C(C)C(=O)[O][Sn]([CH2]CCC)([CH2]CCC)[CH2]CCC,1.72 µM (active),35.6 µM (active),0.77 µM (active),0.864 µM (active),0.273 µM (active),inactive,0.864 µM (active),inactive,0.692 µM (active),–,0.713 µM (active),-73.3%,0.436 µM (active),0.275 µM (active),inactive,–,0.486 µM (active),–,0.486 µM (active),0.195 µM (active)
